Results filed as inconclusive are left out. The source made the active and inactive calls. Unless noted, calls come from the whole dose curve; as a rule, active = well fitted curve in the direction sought with a large enough effect; inconclusive = small, poorly fitted or top-dose-only effect, or another doubt; inactive = no such curve, though single readings can be large; an effect the other way counts as inactive or inconclusive.
Legend:
[1] = qHTS to identify inhibitors of the type 1 interferon - major histocompatibility complex class I in skeletal muscle: primary screen against the NCATS LOPAC collection (AID 1347405);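 note: lytic HiBiT luminescence reporting HLA-B protein level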; note: potency is the fitted concentration of half-maximal effect
How it was run: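 Immortalized human C25cl48 myoblasts with HiBiT knocked into endogenous HLA-B*08:01 were stimulated with 4.0 ng/ml IFN-beta and given compounds in a 7-point, 1:4.3 titration from 46 uM final; after 24 hrs, lytic HiBiT luminescence was read.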

[2] = qHTS to identify inhibitors of the type 1 interferon - major histocompatibility complex class I in skeletal muscle: primary screen against the NCATS Pharmaceutical Collection (AID 1347407);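 note: luminescence of HiBiT knocked into endogenous HLA-B as interferon-induced MHC class I level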; note: potency is the fitted concentration of half-maximal effect
How it was run: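 Cells were seeded with 4 ng/ml IFN-beta, incubated 1 h, then dosed with compounds over eight 1:5 steps up to 46 uM final. After 24 h at 37 C, HiBiT lytic reagent was added and luminescence read after 10 min lysis in the dark.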

[3] = qHTS for inhibitors of adenylyl cyclases using a fission yeast platform: a pilot screen against the NCATS LOPAC library (AID 1347410)
How it was run: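 Growth medium went into the plates first, then compounds were pinned (final up to 57 µM), then CHP2027 yeast were added. Plates were incubated overnight (18 h) at 30C in the dark, and GFP was measured by laser scanning cytometry.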

[4] = biological target: Protein phosphatase 1D (Homo sapiens) (UniProt O15297); test: RapidFire Mass Spectrometry qHTS Assay for Modulators of WT P53-Induced Phosphatase 1 (WIP1) (AID 1347424);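 note: amount of dephosphorylated VEPPL-S-QETFS peptide product formed by WIP1; series mostly up to about 63 µM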
Sequence of Protein phosphatase 1D (Homo sapiens) (O15297 whole entry, looked up): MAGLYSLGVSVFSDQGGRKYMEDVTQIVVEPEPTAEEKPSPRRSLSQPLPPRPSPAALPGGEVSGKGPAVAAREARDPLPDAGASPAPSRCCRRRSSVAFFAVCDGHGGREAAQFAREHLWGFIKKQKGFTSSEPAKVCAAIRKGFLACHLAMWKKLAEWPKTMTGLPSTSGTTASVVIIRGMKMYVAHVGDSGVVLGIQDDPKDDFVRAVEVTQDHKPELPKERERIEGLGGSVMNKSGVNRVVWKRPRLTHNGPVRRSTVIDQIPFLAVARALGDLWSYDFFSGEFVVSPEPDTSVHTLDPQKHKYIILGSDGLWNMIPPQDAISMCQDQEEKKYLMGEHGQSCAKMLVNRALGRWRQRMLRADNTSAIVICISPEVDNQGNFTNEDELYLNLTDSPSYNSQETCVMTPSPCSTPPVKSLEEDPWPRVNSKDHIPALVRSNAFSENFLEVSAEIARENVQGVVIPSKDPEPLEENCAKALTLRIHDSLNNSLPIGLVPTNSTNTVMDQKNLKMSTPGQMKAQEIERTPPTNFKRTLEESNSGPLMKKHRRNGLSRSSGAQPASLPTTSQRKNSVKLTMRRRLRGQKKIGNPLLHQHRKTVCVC
How it was run: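 10 nM WIP1 + cpd, 1 h RT; + 2 uM VEPPL-pS-QETFS, 5 min RT; stop 0.5% formic acid; labelled product standard 1 uM; RapidFire MS. Buffer 50 mM Tris pH 7.5, 30 mM MgCl2, 1 mM TCEP.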

[5] = biological target: Protein phosphatase 1D (Homo sapiens) (UniProt O15297); test: Rhodamine-PBP qHTS Assay for Modulators of WT P53-Induced Phosphatase 1 (WIP1) (AID 1347425)
How it was run: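 WIP1 (5 nM final) was preincubated with compound for 1 hour at room temperature. It then dephosphorylated 10 uM VEPPL-pS-QETFS peptide in Tris-HCl pH 7.5 with 30 mM MgCl2. Released Pi was detected by 10 uM Rh-PBP fluorescence (ex 525/em 598 nm) read at 1-min intervals for 11 min, as delta f1 - f0.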

[6] = Validation qHTS assay for inhibitors of Activation Induced Cytidine Deaminase (AID): UDG Counterscreen signal (AID 1347427)
How it was run: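 Counterscreen read of UDG activity (2 U/mL, 4/3x) in the FRET deamination format with AID (1 uM, 4/3x), DJC20/DJC23 substrates (250 nM, 4x), 4 h at room temperature. NaOH stop, fluorescence at 560 ex/665 em.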

[7] = biological target: Single-stranded DNA cytosine deaminase (Homo sapiens) (UniProt Q9GZX7); test: Validation qHTS assay for inhibitors of Activation Induced Cytidine Deaminase (AID): AID signal (AID 1347429)
Sequence of Single-stranded DNA cytosine deaminase (Homo sapiens) (Q9GZX7 whole entry, looked up): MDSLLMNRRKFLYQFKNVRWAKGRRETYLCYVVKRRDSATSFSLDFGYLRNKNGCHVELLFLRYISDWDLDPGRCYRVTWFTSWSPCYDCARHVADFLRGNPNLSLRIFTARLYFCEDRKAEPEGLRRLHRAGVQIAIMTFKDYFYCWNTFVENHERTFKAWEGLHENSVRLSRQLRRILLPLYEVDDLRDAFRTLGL
How it was run: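 AID and UDG were combined and compounds added at final up to 114 uM, then DJC20/DJC23 FRET substrate was added for 4 hr at room temperature. NaOH was then added for 30 min before fluorescence was read at 540/590 nm.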

[8] = Primary qHTS for inhibitors of La Crosse Virus (LACV) - induced cell death in SH-SY5Y cells (AID 1508616);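 note: top concentration of the series differs between compounds; higher means more rescue of cells from virus-induced death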
How it was run: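 Luminescent ATP readout (ATPLite 1step, 5 min room temperature) measured rescue from LACV-induced death after 6 days of infection at 0.01 MOI; normalized to infected DMSO wells and uninfected DMSO wells.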

[9] = biological target: Calcium and integrin-binding protein 1 (Homo sapiens) (UniProt Q99828); test: Validation qHTS for Identification of Calcium Integrin Binding protein 1 (CIB1) Competitor (AID 1508618)
Sequence of Calcium and integrin-binding protein 1 (Homo sapiens) (Q99828 whole entry, looked up): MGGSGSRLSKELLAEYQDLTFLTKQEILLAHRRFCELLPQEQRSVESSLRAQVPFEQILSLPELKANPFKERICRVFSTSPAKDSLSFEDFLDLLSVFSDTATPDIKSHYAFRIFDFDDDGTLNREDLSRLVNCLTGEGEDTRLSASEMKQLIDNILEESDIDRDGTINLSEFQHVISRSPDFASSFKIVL
How it was run: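 Fluorescence polarization with 1 uM CIB1-GST and 100 nM FITC-alphaIIb peptide in HEPES pH 7.4, NaCl, 5 mM CaCl2, Tween20. Compounds at up to 114 uM final, preincubated with protein 15 min; read after 15 min more at RT.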

[10] = biological target: Calcium and integrin-binding protein 1 (Homo sapiens) (UniProt Q99828); test: Primary qHTS for Identification of Calcium Integrin Binding Protein 1 (CIB1) Competitor (AID 1508620);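 note: GST tagged CIB1 binding a fluorescein labelled alphaIIb integrin peptide tracer; top concentration of the series differs between compounds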
How it was run: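 CIB1-GST (1 uM final) and compound incubated 15 min at room temperature before adding FITC-alphaIIb peptide tracer (100 nM final). Competition for binding read by fluorescence polarization (ex 480, em 540) after another 15 min at room temperature.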

[11] = A High-Content qHTS Against Drug Library for the Identification of Small Molecules that Inhibit DYT1 Early Onset Primary Dystonia-Associated Cell Pathology (AID 1645839; calls by dose curve; note: potency is the fitted concentration of half-maximal effect)
How it was run: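 In this high-content image screen, delE TorsinA mislocalization in inducible Flp-In 293 cells is scored as %pathology, with cell count serving as the counterscreen. Compound exposure lasts 48 h under tetracycline induction in reduced-serum medium.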

[12] = biological target: Cytochrome P450 2D6 (Homo sapiens) (UniProt P10635); test: Cytochrome P450 family 2 subfamily D member 6 (CYP2D6) small molecule antagonists: luciferase biochemical (cell-free) qHTS assay (AID 1645840; active = well fitted curve in the direction sought with a large enough effect in the repeat runs; an effect the other way counts as inactive or inconclusive; note: nearly all actives have a fitted effect of over 55% in size; note: potency is the fitted concentration of half-maximal effect)
Sequence of Cytochrome P450 2D6 (Homo sapiens) (P10635 whole entry, looked up): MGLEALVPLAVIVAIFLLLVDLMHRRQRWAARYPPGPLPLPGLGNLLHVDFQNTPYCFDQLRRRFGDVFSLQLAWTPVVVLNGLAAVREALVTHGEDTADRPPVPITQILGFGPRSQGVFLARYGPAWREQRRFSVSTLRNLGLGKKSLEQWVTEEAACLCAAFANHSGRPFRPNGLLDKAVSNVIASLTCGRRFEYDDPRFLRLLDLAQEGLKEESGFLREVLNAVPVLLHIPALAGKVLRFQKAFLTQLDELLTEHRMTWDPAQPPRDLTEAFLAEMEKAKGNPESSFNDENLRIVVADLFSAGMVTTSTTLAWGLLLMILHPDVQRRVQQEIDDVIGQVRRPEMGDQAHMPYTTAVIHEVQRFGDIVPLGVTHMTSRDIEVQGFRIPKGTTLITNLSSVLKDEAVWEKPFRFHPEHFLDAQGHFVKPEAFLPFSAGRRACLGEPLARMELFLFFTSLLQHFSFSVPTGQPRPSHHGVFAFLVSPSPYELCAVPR
How it was run: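 P450-Glo luminescent screen: recombinant CYP2D6 enzyme–proluciferin substrate mix preincubated with compound 10 min at room temperature, then NADPH regeneration added for 1 h at room temperature. Detection reagent added for 20 min; luciferin light read as relative luminescence units.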

[13] = biological target: Cytochrome P450 2C9 (Homo sapiens) (UniProt P11712); test: Cytochrome P450 family 2 subfamily C member 9 (CYP2C9) small molecule antagonists: luciferase biochemical (cell-free) qHTS assay (AID 1645842; active = well fitted curve in the direction sought with a large enough effect in the repeat runs; an effect the other way counts as inactive or inconclusive; note: nearly all actives have a fitted effect of over 55% in size; note: potency is the fitted concentration of half-maximal effect)
Sequence of Cytochrome P450 2C9 (Homo sapiens) (P11712 whole entry, looked up): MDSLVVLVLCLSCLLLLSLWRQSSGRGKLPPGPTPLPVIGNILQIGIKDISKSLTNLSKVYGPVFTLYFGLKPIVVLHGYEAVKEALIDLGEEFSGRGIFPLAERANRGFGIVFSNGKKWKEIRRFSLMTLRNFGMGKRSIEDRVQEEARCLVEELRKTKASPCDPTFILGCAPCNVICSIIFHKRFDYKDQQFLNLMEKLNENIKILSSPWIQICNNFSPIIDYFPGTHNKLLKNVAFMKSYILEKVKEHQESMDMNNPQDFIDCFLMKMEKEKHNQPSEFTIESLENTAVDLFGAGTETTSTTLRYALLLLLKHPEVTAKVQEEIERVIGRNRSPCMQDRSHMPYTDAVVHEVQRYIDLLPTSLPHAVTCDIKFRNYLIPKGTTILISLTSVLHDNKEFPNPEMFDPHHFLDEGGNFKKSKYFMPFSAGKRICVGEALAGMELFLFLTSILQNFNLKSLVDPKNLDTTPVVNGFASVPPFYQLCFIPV
How it was run: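 Luminescence, after 20 min with luciferin detection reagent, reflected CYP2C9 turnover during a 1 h NADPH-driven reaction at 37C. Enzyme-substrate mix contained 0.4% bovine serum albumin and was preincubated with compound 10 min at room temperature.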

[14] = qHTS to identify inhibitors of the type 1 interferon - major histocompatibility complex class I in skeletal muscle: primary screen against the NCATS Mechanism Interrogation Plate v5.0 (MIPE) Libary (AID 1347411); note: nearly all actives have a fitted effect of over 65% in size; note: potency is the fitted concentration of half-maximal effect
How it was run: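 Immortalized human C25cl48 myoblasts with HiBit knocked into endogenous HLA-B*08:01 were stimulated with 4.0 ng/ml IFN-beta and exposed to compounds (11-point 1:3 titration, top 46 uM final) for 24 hrs at 37 C; HiBiT lytic luminescence measured.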

[15] = Primary qHTS for small molecule stabilizers of the endoplasmic reticulum resident proteome: Secreted ER Calcium Modulated Protein (SERCaMP) assay (AID 1508630)
How it was run: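 GLuc-SERCaMP-expressing SH-SY5Y cells, pretreated 16 h with compound, are challenged with thapsigargin to empty ER calcium stores; after 4 h, coelenterazine is added directly to the medium and luminescence is imaged.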

[16] = biological target: Cytochrome P450 3A4 (Homo sapiens) (UniProt P08684); test: Cytochrome P450 family 3 subfamily A member 4 (CYP3A4) small molecule antagonists: luciferase qHTS assay (AID 1645841; active = well fitted curve in the direction sought with a large enough effect in the repeat runs; an effect the other way counts as inactive or inconclusive; note: nearly all actives have a fitted effect of over 45% in size)
Sequence of Cytochrome P450 3A4 (Homo sapiens) (P08684 whole entry, looked up): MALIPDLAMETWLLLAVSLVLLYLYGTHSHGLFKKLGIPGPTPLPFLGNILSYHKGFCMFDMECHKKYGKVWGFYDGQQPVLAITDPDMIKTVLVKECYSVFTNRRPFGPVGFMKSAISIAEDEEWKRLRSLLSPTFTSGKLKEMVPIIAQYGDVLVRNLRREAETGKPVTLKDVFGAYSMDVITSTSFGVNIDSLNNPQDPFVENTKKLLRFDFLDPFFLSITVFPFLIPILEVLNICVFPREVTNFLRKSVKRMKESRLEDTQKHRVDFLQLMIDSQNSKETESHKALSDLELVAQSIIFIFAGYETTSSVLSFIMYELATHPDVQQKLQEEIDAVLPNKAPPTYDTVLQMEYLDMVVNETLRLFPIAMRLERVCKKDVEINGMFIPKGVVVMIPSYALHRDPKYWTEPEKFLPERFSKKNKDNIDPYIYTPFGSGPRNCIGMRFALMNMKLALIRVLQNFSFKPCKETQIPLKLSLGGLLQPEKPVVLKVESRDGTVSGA
How it was run: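 Luminescent CYP3A4 activity readout: compounds plus enzyme-substrate mix 10 min at room temperature, reaction started with NADPH regenerating system for 1 h, stopped with detection reagent, read after 20 min. Ketoconazole served as control.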

[17] = Counterscreen qHTS for small molecule stabilizers of the endoplasmic reticulum resident proteome: GLuc-NoTag assay (AID 1508627);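 note: SH-SY5Y cells given compound then 100 nM thapsigargin to empty ER calcium; series mostly up to about 76 µM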
How it was run: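 Luminescence of Gaussia luciferase secreted into the medium (coelenterazine, 0.07x final, unlysed cells) was the read-out. Human SH-SY5Y neuroblastoma cells constitutively secreting untagged GLuc received compound for 19 h, then 100 nM thapsigargin for 4 h.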

[18] = Confirmatory qHTS for small molecule stabilizers of the endoplasmic reticulum resident proteome: Secreted ER Calcium Modulated Protein (SERCaMP) assay (AID 1508628);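 note: SH-SY5Y cells given compound 16 h then thapsigargin 100 nM for 4 h; series mostly up to about 76 µM; nearly all actives have a fitted effect of over 40% in size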
How it was run: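 We seeded SH-SY5Y-GLuc-SERCaMP cells, added compounds (three concentrations in the primary run, eleven up to 76.6 uM in confirmation), incubated 16 h, depleted ER calcium with thapsigargin, and read luciferase 4 h later.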

Measured: Potency

C[N+](C)(C)CCCCCC[N+](C)(C)C
not listed: [14] | [15] | [16] | [17] | [18]
inactive: all other assays above

Clc1ccc(Cn2c(CN3CCCC3)nc3ccccc32)cc1
active: [12] 0.309 µM | [13] 12.3 µM
not listed: [16] | [17] | [18]
inactive: all other assays above

COC(=O)[C@@H]1[C@H]2C[C@H]3c4[nH]c5ccccc5c4CCN3C[C@@H]2CC[C@@H]1O
inactive: [1] | [2] | [3] | [14] | [4] | [5] | [6] | [7] | [8] | [15]

O=C1NC(=O)C(c2ccccc2)(c2ccccc2)N1
not listed: [13] | [14] | [16] | [17] | [18]
inactive: all other assays above

CC(=O)c1ccc(S(=O)(=O)NC(=O)NC2CCCCC2)cc1
not listed: [13] | [14] | [16] | [17] | [18]
inactive: all other assays above

CN1C[C@H]2c3ccccc3Oc3ccc(Cl)cc3[C@@H]2C1
active: [11] 11.2 µM | [12] 0.0062 µM
inactive: [2] | [4] | [5] | [10] | [15] | [13]

CC(=O)O[C@]1(C(C)=O)CC[C@H]2[C@@H]3C=C(Cl)C4=CC(=O)[C@@H]5C[C@@H]5[C@]4(C)[C@H]3CC[C@@]21C
active: [13] 9.77 µM
not listed: [4] | [16] | [17] | [18]
inactive: all other assays above

CCn1cc(C(=O)O)c(=O)c2ccc(C)nc21
not listed: [9] | [13] | [14] | [15] | [16] | [17] | [18]
inactive: all other assays above

N#C[C@H]1C[C@H]2C[C@@H]2N1C(=O)[C@@H](N)C12CC3CC(CC(O)(C3)C1)C2
inactive: [2] | [4] | [5] | [8] | [15] | [11] | [12] | [13]

COc1ccc2cccc(CCNC(C)=O)c2c1
inactive: [2] | [14] | [4] | [5] | [8] | [10] | [11]

CCCCC1C(=O)N(c2ccccc2)N(c2ccccc2)C1=O
active: [1] 15.8 µM | [13] 8.71 µM
inactive: [3] | [6] | [7] | [8] | [15] | [11] | [12]

CCN(CC)C(=O)c1ccc(O)c(OC)c1
not listed: [14] | [16] | [17] | [18]
inactive: all other assays above

COc1ccc(Cc2nccc3cc(OC)c(OC)cc23)cc1OC
inactive: [1] | [3] | [6] | [7] | [9]

C[C@@H](O)[C@H]1C(=O)N2C(C(=O)O)=C(S[C@@H]3CN[C@H](C(=O)N(C)C)C3)[C@H](C)[C@H]12
inactive: [2] | [4] | [5] | [8] | [10] | [15] | [11] | [12] | [13]

O=C1NCC2(CCN(CCc3ccccc3)CC2)O1
not listed: [12] | [14] | [17] | [18]
inactive: all other assays above

COc1cccc(-c2cc(=O)c3ccccc3o2)c1N
inactive: [1] | [3] | [14] | [6] | [7] | [8] | [9] | [10] | [15]

CN(C)c1cc(NC(=O)CNC(C)(C)C)c(O)c2c1C[C@@H]1C[C@H]3[C@H](N(C)C)C(=O)C(C(N)=O)=C(O)[C@@]3(O)C(=O)C1=C2O
inactive: [2] | [8] | [10] | [11] | [13]

CCN(CC)CCOC(=O)c1ccc(N)cc1
not listed: [12] | [14] | [16]
inactive: all other assays above

O=C(CCCCCCC(=O)Nc1ccccc1)NO
active: [2] 4.19 µM | [14] 1.47 µM | [12] 4.9 µM
inactive: [4] | [5] | [10] | [15] | [13]

CN(C)CCC(c1ccccc1)c1ccccn1 (stereo not given)
not listed: [12] | [14] | [16]
inactive: all other assays above

Source: PubChem BioAssay (NCATS)
